# Screening results: PubChem, several laboratories
# SMARCA2 act: activators of SMARCA2 function; MG213 cells, MMTV-luciferase reporter, dexamethasone, overnight; activation, % at 9.1 µM; 370,000 tested, 1% active; AID 652017; in the data active = activation above about 7.8%;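 also: 0% = vehicle wells and 100% = reference activator wells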
# HSF1 inh: HSF1 inhibition; AID 2098; NIH3T3-HGL HSE-luciferase, MG132-induced, luminescence 8 h; stronger effect = lower value; activity change, negative = inhibition, % at 7.5 µM (by protocol); 300,000 tested, 0.77% active;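 active = more than half of replicate wells show activity change below -50%, luminescence cut by over half; inconclusive = some wells, but at most half, below -50%; inactive = no replicate well below -50%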;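 also: luciferase reports HSF-1 transcriptional activity via heat shock element; 0% = median of DMSO wells and -100% = zero luminescence signal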
# HSP90 inh: blocks HSP90-mediated luciferase refolding in reticulocyte lysate | Rabbit reticulocyte lysate, luciferase refolding luminescence, 3 h | inhibition, % at 5.6 µM | 290,000 tested, 0.91% active;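 active = inhibition above the screen-wide mean plus 3 SD, computed separately per campaign, cut at about 16% in these data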;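 also: 0% = DMSO wells and 100% = 60 µM geldanamycin wells; inhibitors lower the luminescence because luciferase stays unfolded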
# GAA850 FXN act: increases GAA850 frataxin promoter reporter activity. activation, % at 6 µM. HEK293 lucGAA850 FXN promoter luciferase reporter, 24 h; percent of 10 µM SAHA response. AID 540364. 360,000 tested, 0.56% active;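 active = activation above the average of all compounds screened plus 3 SD, cutoff fixed separately per campaign, cut at about 7.5% in these data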;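 also: 0% = DMSO wells and 100% = 10 µM SAHA wells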
# PG9 Ab binder: binds the HIV-1 gp120 antibody PG9. inhibition, % at 6.7 µM. 360,000 tested, 0.43% active. TR-FRET gp120-PG9 antibody binding; in the data active = inhibition above about 8.5%
# AI-2 QS modul: modulators of Vibrio harveyi AI-2 quorum sensing system | AID 2094 | Vibrio harveyi JMH597 AI-2 luminescence/OD600 ratio, 9 h; stronger effect = lower value; strain lacks LuxN and CqsS sensors; 0 = neutral-control median | activity change, % at 7.5 µM | 300,000 tested, 0.4% active; in the data active = activity change below about -75%, passing the limit was not always enough; inconclusive = no clear call, values can overlap the other calls;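 also: luminescence divided by OD600 gain over 9 h not by final OD600 alone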
# HSP90 confirm: confirmation of HSP90 inhibitors; shares compounds with HSP90 inh; rabbit reticulocyte lysate, luciferase refolding luminescence, 3 h; inhibition, % at 5.9 µM; 2,300 tested, 64% active; in the data active = inhibition above about 18%;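 also: 0% = vehicle wells and 100% = reference inhibitor wells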
# FLuc counter: counter-screen for HSP90 inhibitors: inhibitors of firefly luciferase; 2,300 tested, 48% active; shares compounds with HSP90 inh; inhibition, % at 5.9 µM; purified native firefly luciferase, luminescence;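 active = inhibition above the mean inhibition of all tested sample wells plus 3 SD, cut at about 10% in these data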;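 also: 0% = DMSO with luciferase and 100% = wells lacking luciferase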
# Target sequence (P08659 whole entry, looked up): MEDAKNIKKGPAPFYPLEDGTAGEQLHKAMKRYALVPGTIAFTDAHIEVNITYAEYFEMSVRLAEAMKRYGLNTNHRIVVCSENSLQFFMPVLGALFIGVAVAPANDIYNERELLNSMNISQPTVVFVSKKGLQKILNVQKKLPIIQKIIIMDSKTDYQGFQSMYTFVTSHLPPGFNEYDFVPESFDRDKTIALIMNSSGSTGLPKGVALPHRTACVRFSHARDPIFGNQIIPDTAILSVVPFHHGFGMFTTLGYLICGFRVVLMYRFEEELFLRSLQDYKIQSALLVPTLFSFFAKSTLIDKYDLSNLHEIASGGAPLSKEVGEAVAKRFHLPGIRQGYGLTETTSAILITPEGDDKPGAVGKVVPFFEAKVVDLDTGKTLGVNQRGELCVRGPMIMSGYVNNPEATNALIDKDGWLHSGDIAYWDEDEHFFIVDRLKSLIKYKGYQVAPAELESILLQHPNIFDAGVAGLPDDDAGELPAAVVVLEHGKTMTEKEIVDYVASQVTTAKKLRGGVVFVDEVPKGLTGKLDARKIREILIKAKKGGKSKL
# JMH597 growth rt: retest: inhibitors of Vibrio harveyi JMH597 growth; shares compounds with AI-2 QS modul; OD600 absorbance, 9 h; lacks LuxN and CqsS sensors; growth inhibition, % at 7.5 µM; 750 tested, 1% active; AID 2726;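 active = every replicate shows growth inhibition above 50%; inconclusive = at least half, but not all, replicates pass that cutoff; inactive = fewer than half of replicates pass it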
# BB721 const-QS lum: retest counter-screen: BB721 constitutive quorum sensing luminescence decrease. shares compounds with AI-2 QS modul. Vibrio harveyi BB721 luminescence, 9 h. inhibition, % at 7.5 µM. 750 tested, 95% active;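 active = inhibition above about 80% in every replicate, not just on average, limit read from the data; inconclusive = at least half of replicates past the limit, but not all; inactive = fewer than half of replicates past the limit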
# BB721 growth rt: retest: blocks Vibrio harveyi BB721 growth. AID 2728. 750 tested, 3% active. OD600 absorbance, 9 h. growth inhibition, % at 7.5 µM. shares compounds with AI-2 QS modul;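 active = every replicate shows growth inhibition above 50%; inconclusive = at least half but not all replicates above 50% inhibition; inactive = under half of replicates above 50% inhibition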
# AI-2 QS JMH597: Vibrio harveyi AI-2 signaling luminescence modulation – JMH597 strain, confirmation; shares compounds with AI-2 QS modul; Vibrio harveyi JMH597 AI-2 quorum sensing luminescence, 9 h; luxN and CqsS knockout, AI-2 only; inhibition, % at 7.5 µM; 750 tested, 97% active;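 active = every replicate shows more than 75% inhibition of signal versus neutral control wells; inconclusive = half to three quarters of replicates exceed 75% inhibition; inactive = fewer than half of replicates exceed 75% inhibition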
# SMARCA2 conf: confirmation of SMARCA2 (BRM) function activators | shares compounds with SMARCA2 act | MG213 cells, MMTV-luciferase with dexamethasone, luminescence, overnight; MG213 cells expressing E1A, Rb sequestered; DMSO wells 0%, reference activator 100% | activation, % at 9.1 µM | 3,500 tested, 30% active | AID 652260;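 active = activation above its plate's cutoff, the mean activation of tested wells plus 3 SD, cut at about 7.9% in these data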
# GAL4-VP16 Luc: GAL4-VP16 reporter activation counter-screen; HEK293 GAL4-VP16 pG5luc reporter, luciferase luminescence; scaled: DMSO wells 0%, SAHA wells 100%; AID 686939; activation, % at 9.1 µM; shares compounds with SMARCA2 act; 3,500 tested, 41% active;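 active = activation above the solvent-only control well mean plus 3 SD, averaged across control plates, cut at about 5.2% in these data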
# * hit, by the source's call; ? = inconclusive; . = not tested or not shown. Compounds with a hit are over-represented: about 3.4% of the library has one in this group of screens.
SMILES,SMARCA2 act,HSF1 inh,HSP90 inh,GAA850 FXN act,PG9 Ab binder,AI-2 QS modul,JMH597 growth rt,BB721 const-QS lum,BB721 growth rt,AI-2 QS JMH597,others
N#Cc1nc(-c2ccc(F)cc2)oc1NCc1cccc2c1OCO2,-1,-7,-5,1,-1,?,3,89*,-10,93*,
Cc1ccc(C(=O)N2O[C@]34C=C[C@]25C[C@@H](O)CC[C@]5(C)C3CC[C@]2(C)[C@@H]([C@H](C)/C=C/[C@H](C)C(C)C)CC[C@H]24)cc1 (stereo partly drawn),6,.,.,.,-1,.,.,.,.,.,
O=C(c1ccc(COc2ccc(Cl)cc2)o1)N1CCN(Cc2ccc3c(c2)OCO3)CC1,-4,20,1,0,1,-97*,133*,100*,111*,100*,
CCN(CC)c1ccc(/C=N/NC(=O)c2ccoc2C)cc1,11*,9,31*,2,-10,12,.,.,.,.,HSP90 confirm=59*;FLuc counter=54*;SMARCA2 conf=5;GAL4-VP16 Luc=11*
Cc1ccc2cc(NC(=O)c3ccccc3)ccc2n1,9.2*,24,18*,6,1,16,.,.,.,.,HSP90 confirm=15;FLuc counter=-3;SMARCA2 conf=7;GAL4-VP16 Luc=13*
Oc1ccc(Cl)cc1CNc1cnc2ccccc2c1,0,16,-4,-1,1,-97*,14,99*,15,100*,
O=C(c1cc2cc(Cl)ccc2[nH]1)N1CCN(Cc2ccc3c(c2)OCO3)CC1,-1,12,-1,0,0,-94*,18,98*,-98,99*,
O=C(C=Cc1ccc(O)c(O)c1)NCC(=O)NC(Cc1ccccc1)C(=O)O (stereo not drawn),-1,.,.,.,-1,.,.,.,.,.,
N#Cc1nc(-c2cccs2)oc1NCc1ccc2c(c1)OCO2,0,.,-2,0,-2,-85*,32,94*,32,96*,
COc1ccc(/C=N/Nc2ccc(C(=O)O)cc2)cc1OC,9.1*,-20,35*,7,-17,-93*,-9,96*,7,97*,HSP90 confirm=44*;FLuc counter=29*;SMARCA2 conf=5;GAL4-VP16 Luc=13*
COC(=O)C1=C(C)N(Cc2ccccc2C(F)(F)F)C(=NCc2ccc(OC)cc2)NC1c1ccc(F)cc1 (stereo not drawn),0,.,.,.,0,.,.,.,.,.,
O=C(CNC(=O)c1cccs1)N/N=C/c1ccc(Cl)cc1,0,-1,-5,-1,0,-87*,-3,96*,9,96*,
COc1ccc(/C=N/NC(=O)CNC(=O)c2cccs2)cc1,-1,-1,-4,2,-2,-73,.,.,.,.,
O=C(c1cc2cc(F)ccc2[nH]1)N1CCN(C(=O)c2ccco2)CC1,-2,8,2,0,-1,-84*,-18,85*,2,91*,
O=c1c(C=NCc2cccnc2)c(C(F)(F)F)[nH]n1-c1nc2ccccc2s1,12*,2,42*,-1,-1,33,.,.,.,.,HSP90 confirm=35*;FLuc counter=11*;SMARCA2 conf=11*;GAL4-VP16 Luc=7.5*
COc1ccccc1-c1noc2c1C(=O)N(C(=O)OC(C)(C)C)CC2,5,.,.,1,1,.,.,.,.,.,
COc1ccc(C(=O)Nc2ccc3c(c2)OCCO3)cc1,8.0*,.,28*,-3,-2,.,.,.,.,.,HSP90 confirm=46*;FLuc counter=27*;SMARCA2 conf=5;GAL4-VP16 Luc=10.0*
CSc1ccc(S(=O)(=O)N2CCC(C(=O)NCc3ccco3)CC2)cc1,0,3,-1,1,0,-90*,30,75,-19,100*,
CCC(=NCc1ccccc1)c1c(C(F)(F)F)[nH]n(-c2nc3ccccc3s2)c1=O,2,3,0,-3,-2,1,.,.,.,.,
COc1ccc(S(=O)(=O)n2cccc2)cc1,2,-4,.,1,-1,?,24,96*,-24,99*,
COc1ccc(OC)c(-c2nnc3n2N=C(c2ccc(OC)c(OC4CCCC4)c2)CS3)c1,1,.,.,-3,1,.,.,.,.,.,
COC(=O)Cn1cnc2c(NC(=O)c3ccccc3)ncnc21,4,.,.,.,0,.,.,.,.,.,
COc1ccc(Cc2nnc(CCc3ccccc3)s2)cc1,-1,-4,4,-1,2,?,-31,78*,-33,86*,
CCc1ccc(CCNC(=O)OC2CC3CC2[C@H]2CCCCN2[C@H]3Cc2ccccc2)cc1 (stereo partly drawn),-3,.,.,.,.,.,.,.,.,.,
O=[N+]([O-])c1ccc(N=Nc2ncc[nH]2)cc1,8.0*,-66*,55*,-11,-4,15,.,.,.,.,HSP90 confirm=57*;FLuc counter=-18;SMARCA2 conf=-14;GAL4-VP16 Luc=6.9*
SMILES,SMARCA2 act,HSF1 inh,HSP90 inh,GAA850 FXN act,PG9 Ab binder,AI-2 QS modul,JMH597 growth rt,BB721 const-QS lum,BB721 growth rt,AI-2 QS JMH597,others
CCCCc1c(-c2ccccc2OC)ncn1C1CCCCC1,-4,.,.,.,-1,.,.,.,.,.,
CC(C)CN(/C=N/c1sc2c(c1C#N)CCCCC2)CC(C)C,-5,6,8,0,1,28,.,.,.,.,
CCC/C(=N\NC(=O)C1CC1)c1ccc(Br)cc1,-2,2,4,1,0,27,.,.,.,.,
COc1ccc(NC(=O)CSCC(=O)Nc2cc(Cl)ccc2N2CCOCC2)cc1,4,2,.,1,-2,8,.,.,.,.,
O=C(Cc1ccc(Cl)cc1)N/N=C/c1cccs1,2,-12,1,2,-2,?,25,89*,18,90*,
O=C(NCc1ccc(Cl)cc1)c1cc2ccccn2n1,-4,9,-5,0,1,-84*,36,92*,25,95*,
CCN=C1NC(c2ccc(C(F)(F)F)cc2)C(C(=O)OC)=C(C)N1Cc1ccccc1C(F)(F)F (stereo not drawn),-2,.,.,.,1,.,.,.,.,.,
